The source of these data is publication PMC11006913.

Assay in all cases: PBM; 200 nM protein, PBS
Conditions in all cases: dsDNA, one strand shown

For assay [1], the target named is HOXB4 (Homo sapiens, UniProt P17483 148-234).
The target of assay [2] is T1, VENTX (Homo sapiens, UniProt O95231 78-163, R121Q).
T1 sequence: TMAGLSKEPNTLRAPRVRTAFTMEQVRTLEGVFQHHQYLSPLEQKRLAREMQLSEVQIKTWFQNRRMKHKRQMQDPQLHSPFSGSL

Assay [3] deals with HOXA4 (Homo sapiens, UniProt Q00056 201-287, W262R).
The target in another assay is ALX4 (Homo sapiens, UniProt Q9H161 200-286).
Assay [4] has as its target T2, PAX4 (Homo sapiens, UniProt O43316 9-242, R200K).
T2 sequence: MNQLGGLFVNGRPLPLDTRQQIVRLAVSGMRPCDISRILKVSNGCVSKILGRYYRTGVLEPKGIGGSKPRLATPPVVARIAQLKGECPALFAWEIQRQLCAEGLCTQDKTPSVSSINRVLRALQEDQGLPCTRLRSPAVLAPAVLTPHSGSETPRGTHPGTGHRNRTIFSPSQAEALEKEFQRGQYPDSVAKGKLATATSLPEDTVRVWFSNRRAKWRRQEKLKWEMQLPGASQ

The target of assay [5] is PRRX1 (Homo sapiens, UniProt P54821 80-166, F113S).
In assay [6] the target is T3, VENTX (Homo sapiens, UniProt O95231 78-163, Y115F).
T3 sequence: T1 sequence with Y38F, Q44R

In the next assay the target is HOXA2 (Homo sapiens, UniProt O43364 129-215, R185T).
The target of assay [7] is HOXA4 (Homo sapiens, UniProt Q00056 201-287, R217L).
Assay [8] addresses HOXB4 (Homo sapiens, UniProt P17483 148-234, V174I).
Assay [9] has as its target T4, PAX4 (Homo sapiens, UniProt O43316 9-242, R200Q).
T4 sequence: T2 sequence with K192Q

For assay [10], the target named is T5, PAX4 (Homo sapiens, UniProt O43316 9-242, F177V).
T5 sequence: T2 sequence with F169V, K192R

In assay [11] the target is HOXA4 (Homo sapiens, UniProt Q00056 201-287).
Assay [12] concerns the target MSX2 (Homo sapiens, UniProt P35548 130-214).
Assay [13] has as its target T6, PAX4 (Homo sapiens, UniProt O43316 9-242, F177Y).
T6 sequence: T2 sequence with F169Y, K192R

Assay [14] addresses MSX2 (Homo sapiens, UniProt P35548 130-214, F161Y).
Assay [15] addresses VAX1 (Homo sapiens, UniProt Q5SQQ9 86-172, T142I).
Assay [16] addresses HOXA4 (Homo sapiens, UniProt Q00056 201-287, W262F).
The target in assay [17] is PRRX1 (Homo sapiens, UniProt P54821 80-166).
Assay [18] concerns the target VAX1 (Homo sapiens, UniProt Q5SQQ9 86-172, K157R).

Changes are numbered by the printed parent chain.

ALX4, sequence (Q9H161 200-286): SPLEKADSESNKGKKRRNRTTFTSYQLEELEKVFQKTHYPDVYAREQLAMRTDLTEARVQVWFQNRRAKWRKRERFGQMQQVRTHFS
VAX1 (Homo sapiens, UniProt Q5SQQ9 86-172, K157R), sequence (Q5SQQ9 86-172 K157R): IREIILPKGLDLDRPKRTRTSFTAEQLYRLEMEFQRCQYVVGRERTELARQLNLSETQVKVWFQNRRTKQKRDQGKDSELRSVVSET
PRRX1 (Homo sapiens, UniProt P54821 80-166, F113S), sequence (P54821 80-166 F113S): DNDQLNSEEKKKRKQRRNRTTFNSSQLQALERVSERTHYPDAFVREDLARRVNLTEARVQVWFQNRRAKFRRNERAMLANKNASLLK
HOXA4 (Homo sapiens, UniProt Q00056 201-287, W262F), sequence (Q00056 201-287 W262F): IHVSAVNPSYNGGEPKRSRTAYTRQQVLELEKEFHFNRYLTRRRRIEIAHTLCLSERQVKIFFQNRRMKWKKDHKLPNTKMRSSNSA
PRRX1 (Homo sapiens, UniProt P54821 80-166), sequence (P54821 80-166): as the sequence (P54821 80-166 F113S) above, with S34F counted along it
HOXB4 (Homo sapiens, UniProt P17483 148-234, V174I), sequence (P17483 148-234 V174I): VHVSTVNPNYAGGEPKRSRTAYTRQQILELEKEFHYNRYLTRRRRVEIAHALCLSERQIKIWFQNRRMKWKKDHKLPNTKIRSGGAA
HOXB4 (Homo sapiens, UniProt P17483 148-234), sequence (P17483 148-234): as the sequence (P17483 148-234 V174I) above, with I27V counted along it
HOXA4 (Homo sapiens, UniProt Q00056 201-287), sequence (Q00056 201-287): as the sequence (Q00056 201-287 W262F) above, with F62W counted along it
HOXA4 (Homo sapiens, UniProt Q00056 201-287, R217L), sequence (Q00056 201-287 R217L): as the sequence (Q00056 201-287 W262F) above, with R17L, F62W counted along it
MSX2 (Homo sapiens, UniProt P35548 130-214), sequence (P35548 130-214): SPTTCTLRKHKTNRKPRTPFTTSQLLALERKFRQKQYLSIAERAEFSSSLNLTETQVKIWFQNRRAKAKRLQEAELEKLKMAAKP
HOXA2, sequence (O43364 129-215 R185T): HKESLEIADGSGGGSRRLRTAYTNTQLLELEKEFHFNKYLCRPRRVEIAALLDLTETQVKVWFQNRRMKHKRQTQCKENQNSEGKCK
HOXA4 (Homo sapiens, UniProt Q00056 201-287, W262R), sequence (Q00056 201-287 W262R): as the sequence (Q00056 201-287 W262F) above, with F62R counted along it
VAX1 (Homo sapiens, UniProt Q5SQQ9 86-172, T142I), sequence (Q5SQQ9 86-172 T142I): as the sequence (Q5SQQ9 86-172 K157R) above, with T57I, R72K counted along it
MSX2 (Homo sapiens, UniProt P35548 130-214, F161Y), sequence (P35548 130-214 F161Y): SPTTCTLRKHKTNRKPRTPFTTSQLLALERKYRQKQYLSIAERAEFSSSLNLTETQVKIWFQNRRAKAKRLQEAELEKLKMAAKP

AATTAATG: the binding signal is 13.4 upbm affinity estimate (log intensity, higher = more binding, comparable within an allelic series) with HOXB4 [1]; 12 upbm affinity estimate (log intensity, higher = more binding, comparable within an allelic series) with VENTX [2]; 10.6 upbm affinity estimate (log intensity, higher = more binding, comparable within an allelic series) in the assay with HOXA4 [3]; 14 upbm affinity estimate (log intensity, higher = more binding, comparable within an allelic series) with ALX4; 11.9 upbm affinity estimate (log intensity, higher = more binding, comparable within an allelic series) with PAX4 [4]; 11.3 upbm affinity estimate (log intensity, higher = more binding, comparable within an allelic series) with PRRX1 [5]. In addition, the binding signal with VENTX [6] was 11.8 upbm affinity estimate (log intensity, higher = more binding, comparable within an allelic series); with HOXA2 it was 13 upbm affinity estimate (log intensity, higher = more binding, comparable within an allelic series); with HOXA4 [7], 12.5 upbm affinity estimate (log intensity, higher = more binding, comparable within an allelic series); with HOXB4 [8], 14 upbm affinity estimate (log intensity, higher = more binding, comparable within an allelic series); with PAX4 [9], 12.3 upbm affinity estimate (log intensity, higher = more binding, comparable within an allelic series); with PAX4 [10], 10.6 upbm affinity estimate (log intensity, higher = more binding, comparable within an allelic series). For the same sequence, the binding signal with HOXA4 [11] is 14.1 upbm affinity estimate (log intensity, higher = more binding, comparable within an allelic series); in the assay with MSX2 [12], 13.5 upbm affinity estimate (log intensity, higher = more binding, comparable within an allelic series); in the assay with PAX4 [13], 11.2 upbm affinity estimate (log intensity, higher = more binding, comparable within an allelic series); with MSX2 [14], 13.2 upbm affinity estimate (log intensity, higher = more binding, comparable within an allelic series); in the assay with VAX1 [15], 12.9 upbm affinity estimate (log intensity, higher = more binding, comparable within an allelic series); with HOXA4 [16], 11.9 upbm affinity estimate (log intensity, higher = more binding, comparable within an allelic series). The binding signal with PRRX1 [17] is 13.4 upbm affinity estimate (log intensity, higher = more binding, comparable within an allelic series); in the assay with VAX1 [18], 12.8 upbm affinity estimate (log intensity, higher = more binding, comparable within an allelic series).

As to ATAATTAA, the binding signal was 13.6 upbm affinity estimate (log intensity, higher = more binding, comparable within an allelic series) in the assay with HOXB4 [1]; 12.1 upbm affinity estimate (log intensity, higher = more binding, comparable within an allelic series) in the assay with VENTX [2]; 10.9 upbm affinity estimate (log intensity, higher = more binding, comparable within an allelic series) with HOXA4 [3]; 14.5 upbm affinity estimate (log intensity, higher = more binding, comparable within an allelic series) with ALX4; 11.9 upbm affinity estimate (log intensity, higher = more binding, comparable within an allelic series) with PAX4 [4]; 12 upbm affinity estimate (log intensity, higher = more binding, comparable within an allelic series) in the assay with PRRX1 [5]. The binding signal with VENTX [6] was 12 upbm affinity estimate (log intensity, higher = more binding, comparable within an allelic series); with HOXA2 it was 13.6 upbm affinity estimate (log intensity, higher = more binding, comparable within an allelic series); with HOXA4 [7] it was 13 upbm affinity estimate (log intensity, higher = more binding, comparable within an allelic series); with HOXB4 [8] it was 14.4 upbm affinity estimate (log intensity, higher = more binding, comparable within an allelic series); with PAX4 [9] it was 12.3 upbm affinity estimate (log intensity, higher = more binding, comparable within an allelic series); with PAX4 [10] it was 10.8 upbm affinity estimate (log intensity, higher = more binding, comparable within an allelic series). Further, the binding signal with HOXA4 [11] was 14.3 upbm affinity estimate (log intensity, higher = more binding, comparable within an allelic series); with MSX2 [12] it was 13.9 upbm affinity estimate (log intensity, higher = more binding, comparable within an allelic series); in the assay with PAX4 [13] it was 11.2 upbm affinity estimate (log intensity, higher = more binding, comparable within an allelic series); in the assay with MSX2 [14], 13.5 upbm affinity estimate (log intensity, higher = more binding, comparable within an allelic series); with VAX1 [15] it was 13.7 upbm affinity estimate (log intensity, higher = more binding, comparable within an allelic series); in the assay with HOXA4 [16] it was 12.6 upbm affinity estimate (log intensity, higher = more binding, comparable within an allelic series). Moreover, the binding signal with PRRX1 [17] is 13.7 upbm affinity estimate (log intensity, higher = more binding, comparable within an allelic series); in the assay with VAX1 [18], 13.5 upbm affinity estimate (log intensity, higher = more binding, comparable within an allelic series).

On to GTAATTAA, for which the binding signal with HOXB4 [1] is 13.5 upbm affinity estimate (log intensity, higher = more binding, comparable within an allelic series); in the assay with VENTX [2], 12.4 upbm affinity estimate (log intensity, higher = more binding, comparable within an allelic series); in the assay with HOXA4 [3] it was 10.9 upbm affinity estimate (log intensity, higher = more binding, comparable within an allelic series); in the assay with ALX4, 14.4 upbm affinity estimate (log intensity, higher = more binding, comparable within an allelic series); with PAX4 [4] it was 12 upbm affinity estimate (log intensity, higher = more binding, comparable within an allelic series); with PRRX1 [5] it was 11.8 upbm affinity estimate (log intensity, higher = more binding, comparable within an allelic series). For the same sequence, the binding signal was 12.4 upbm affinity estimate (log intensity, higher = more binding, comparable within an allelic series) with VENTX [6]; 13.9 upbm affinity estimate (log intensity, higher = more binding, comparable within an allelic series) with HOXA2; 13.3 upbm affinity estimate (log intensity, higher = more binding, comparable within an allelic series) with HOXA4 [7]; 14.3 upbm affinity estimate (log intensity, higher = more binding, comparable within an allelic series) with HOXB4 [8]; 12.5 upbm affinity estimate (log intensity, higher = more binding, comparable within an allelic series) in the assay with PAX4 [9]; 10.8 upbm affinity estimate (log intensity, higher = more binding, comparable within an allelic series) in the assay with PAX4 [10]. Moreover, the binding signal is 14.3 upbm affinity estimate (log intensity, higher = more binding, comparable within an allelic series) with HOXA4 [11]; 14.1 upbm affinity estimate (log intensity, higher = more binding, comparable within an allelic series) with MSX2 [12]; 11.3 upbm affinity estimate (log intensity, higher = more binding, comparable within an allelic series) with PAX4 [13]; 13.7 upbm affinity estimate (log intensity, higher = more binding, comparable within an allelic series) with MSX2 [14]; 13.9 upbm affinity estimate (log intensity, higher = more binding, comparable within an allelic series) in the assay with VAX1 [15]; 12.9 upbm affinity estimate (log intensity, higher = more binding, comparable within an allelic series) with HOXA4 [16]. For the same sequence, the binding signal with PRRX1 [17] is 13.6 upbm affinity estimate (log intensity, higher = more binding, comparable within an allelic series); with VAX1 [18], 13.9 upbm affinity estimate (log intensity, higher = more binding, comparable within an allelic series).

Take CATAATTA: the binding signal with HOXB4 [1] is 13.6 upbm affinity estimate (log intensity, higher = more binding, comparable within an allelic series); with VENTX [2], 12 upbm affinity estimate (log intensity, higher = more binding, comparable within an allelic series); with HOXA4 [3] it was 10.9 upbm affinity estimate (log intensity, higher = more binding, comparable within an allelic series); with ALX4, 14.2 upbm affinity estimate (log intensity, higher = more binding, comparable within an allelic series); with PAX4 [4], 11.9 upbm affinity estimate (log intensity, higher = more binding, comparable within an allelic series); in the assay with PRRX1 [5], 11.6 upbm affinity estimate (log intensity, higher = more binding, comparable within an allelic series). The binding signal is 11.9 upbm affinity estimate (log intensity, higher = more binding, comparable within an allelic series) with VENTX [6]; 13.6 upbm affinity estimate (log intensity, higher = more binding, comparable within an allelic series) in the assay with HOXA2; 12.7 upbm affinity estimate (log intensity, higher = more binding, comparable within an allelic series) with HOXA4 [7]; 14.4 upbm affinity estimate (log intensity, higher = more binding, comparable within an allelic series) in the assay with HOXB4 [8]; 12.1 upbm affinity estimate (log intensity, higher = more binding, comparable within an allelic series) in the assay with PAX4 [9]; 11 upbm affinity estimate (log intensity, higher = more binding, comparable within an allelic series) in the assay with PAX4 [10]. Also, the binding signal with HOXA4 [11] was 14.3 upbm affinity estimate (log intensity, higher = more binding, comparable within an allelic series); in the assay with MSX2 [12], 13.9 upbm affinity estimate (log intensity, higher = more binding, comparable within an allelic series); with PAX4 [13], 11.3 upbm affinity estimate (log intensity, higher = more binding, comparable within an allelic series); in the assay with MSX2 [14] it was 13.5 upbm affinity estimate (log intensity, higher = more binding, comparable within an allelic series); in the assay with VAX1 [15], 13.6 upbm affinity estimate (log intensity, higher = more binding, comparable within an allelic series); with HOXA4 [16], 12.2 upbm affinity estimate (log intensity, higher = more binding, comparable within an allelic series). The binding signal was 13.6 upbm affinity estimate (log intensity, higher = more binding, comparable within an allelic series) with PRRX1 [17] and 13.7 upbm affinity estimate (log intensity, higher = more binding, comparable within an allelic series) with VAX1 [18].
